Screening data: PubChem BioAssay, several laboratories
A selection: hits, their analogues and other compounds. The true share with any hit is near 2%.
VLA-4 inh – inhibition in human VLA-4 binding assay, primary screen, VLA-4 allosteric modulator project, MLPCN library, flow cytometry, VLA-4 expressing cells; Integrin alpha-4 (Homo sapiens), P13612; ligand binding flow cytometry; inhibition, % (about 7 µM as worked out from the volumes in the protocol); 0.2% of 330,000 active; AID 2557, 2010; in the data active means inhibition above about 50%
ABCB6 inh MLPCN – ABCB6 transporter inhibitors, primary screen, K562-ABCB6 cells, flow cytometry, MLPCN library; 0.19% of 360,000 active; ATP-binding cassette sub-family B member 6 (Homo sapiens), Q9NP58; fluorescence ratio to DMSO, % at 10 µM; K562-ABCB6 porphyrin accumulation, 1 h; active compounds read low;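 active means fluorescence ratio to DMSO below 75%, the collection mean minus 3 SD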;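 further: signal is porphyrin accumulated inside mitochondria; 100% equals median channel fluorescence of DMSO control wells; lower ratio means ABCB6 inhibition with less porphyrin fluorescence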
Target sequence (Q9NP58 whole entry, looked up): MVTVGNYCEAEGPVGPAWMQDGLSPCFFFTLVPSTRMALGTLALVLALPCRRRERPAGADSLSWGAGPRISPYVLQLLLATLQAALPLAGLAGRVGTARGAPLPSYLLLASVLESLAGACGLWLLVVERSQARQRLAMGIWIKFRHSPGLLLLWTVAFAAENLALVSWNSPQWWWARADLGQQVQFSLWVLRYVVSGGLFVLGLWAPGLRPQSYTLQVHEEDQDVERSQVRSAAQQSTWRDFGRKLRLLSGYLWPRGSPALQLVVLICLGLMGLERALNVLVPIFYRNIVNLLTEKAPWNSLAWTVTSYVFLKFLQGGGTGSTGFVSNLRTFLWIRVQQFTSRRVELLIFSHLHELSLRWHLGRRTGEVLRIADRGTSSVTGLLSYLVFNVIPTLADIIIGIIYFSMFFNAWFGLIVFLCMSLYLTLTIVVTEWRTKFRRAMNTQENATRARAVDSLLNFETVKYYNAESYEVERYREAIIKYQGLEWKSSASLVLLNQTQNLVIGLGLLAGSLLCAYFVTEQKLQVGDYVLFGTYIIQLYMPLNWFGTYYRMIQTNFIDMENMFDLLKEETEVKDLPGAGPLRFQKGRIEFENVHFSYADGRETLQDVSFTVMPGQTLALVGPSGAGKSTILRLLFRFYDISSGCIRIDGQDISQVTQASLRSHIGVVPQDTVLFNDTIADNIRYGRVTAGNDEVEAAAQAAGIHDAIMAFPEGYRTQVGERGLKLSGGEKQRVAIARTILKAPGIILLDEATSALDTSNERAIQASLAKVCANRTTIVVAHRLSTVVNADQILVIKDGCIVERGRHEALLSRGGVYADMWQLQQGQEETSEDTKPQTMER
Rev-erbA mod – modulators of Rev-erb alpha DNA binding, primary screen, biochemical, FITC-DNA, fluorescence polarization, uHTS; Nuclear receptor subfamily 1 group D member 1 (Homo sapiens), P20393; Rev-erbα–FITC-DNA binding, 90 min; activity, % at 10 µM; 0.79% of 370,000 active; AID 1259318, 2017;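 active means activity above about 14%, limit read from the data; passing the limit was not always enough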;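 further: 0% = DMSO wells with 35 nM protein and 100% = DMSO wells with 750 nM protein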
Exocytosis inh – LAMP-1 surface exposure blockers, TALL-104 cells – cell-based, flow cytometry, MLPCN library, primary screen | TALL-104 LAMP-1 surface exposure; cells stimulated with thapsigargin and PMA | inhibition, % at 10 µM | 0.66% of 360,000 active;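 active means inhibition above about 55%, limit read from the data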
PG9 binder – binders of HIV-1 gp120 antibody PG9, primary screen, biochemical, TR-FRET; HIV-1 gp120 / PG9 antibody interaction; TR-FRET gp120-PG9 antibody binding; inhibition, % at 6.7 µM; 0.43% of 360,000 active; in the data active means inhibition above about 8.5%
Rev-erbA confirm – modulators of Rev-erb alpha DNA binding, confirmation, biochemical, FITC-DNA, fluorescence polarization, single point | 61% of 3,000 active | activation, % at 25 µM | shares compounds with Rev-erbA mod | 90 min | AID 1259319, 2017;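 active means activation at or above a set limit, or at least 3 SD above the negative control mean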;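 further: 0% = 35 nM protein with DMSO and 100% = 750 nM protein high control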
RORg counter – modulation of RORgamma DNA binding, dose response, counter-screen for Rev-erb alpha modulator project, biochemical, fluorescence polarization, FITC-DNA | shares compounds with Rev-erbA mod | purified RORgamma protein-FITC-DNA binding | IC50, µM | 8% of 910 active;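 active means Compounds whose fitted half-maximal concentration for disrupting protein-DNA binding is below 10 micromolar; the record names Rev-erb in its text, so the target is in doubt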
Numbers without * were called inactive.

For COc1ccccc1-c1ccc2c(c1)C(C)(Cc1cccc(F)c1)C(=O)N2 (configuration not stated) the results were ABCB6 inh MLPCN 91, Rev-erbA mod 63*, Exocytosis inh 5, PG9 binder -1, Rev-erbA confirm 88* and RORg counter >40.
`Cn1nnnc1-c1cc(Br)ccc1NC(=O)c1ccccc1` gave VLA-4 inh 8, ABCB6 inh MLPCN 105, Rev-erbA mod 72*, Exocytosis inh -1, PG9 binder -2, Rev-erbA confirm 46* and RORg counter >40.
For CC(=O)c1cc(-c2ccc([N+](=O)[O-])cc2)c(=O)n2c1CCC2 the results were Rev-erbA mod 6.
For COc1ccc(C(C)=O)cc1CC1(C)C(=O)Nc2ccc(-c3ccccc3OC)cc21 (configuration not stated) the results were ABCB6 inh MLPCN 88, Rev-erbA mod 1, Exocytosis inh 9 and PG9 binder 0.
For Cc1ccccc1Cn1cc(COC(=O)Nc2ccc(F)cc2)nn1 the results were Rev-erbA mod 1.
CCOc1ccc(C(=O)CC(Sc2ccc(C)cc2)C(=O)O)cc1 (configuration not stated) was read as VLA-4 inh 11, ABCB6 inh MLPCN 107, Rev-erbA mod 2, Exocytosis inh -2 and PG9 binder -3.
For CN1/C(=C/C(=S)NC(=O)C2(C)CC2(Cl)Cl)C(C)(C)c2ccccc21 (configuration not stated) the results were VLA-4 inh inactive, ABCB6 inh MLPCN 250, Rev-erbA mod 23*, Exocytosis inh 1, PG9 binder 0 and Rev-erbA confirm -2.
Screening COc1ccccc1NC(=O)Cn1c(=O)n(-c2ccccc2)c(=O)c2oc3ccccc3c21 returned VLA-4 inh -6, ABCB6 inh MLPCN 94, Rev-erbA mod 20*, Exocytosis inh 5, PG9 binder -1 and Rev-erbA confirm 23*.
`COc1cc(NS(=O)(=O)c2ccc(NC(C)=O)cc2)ncn1` gave VLA-4 inh 8, ABCB6 inh MLPCN 103, Rev-erbA mod -2, Exocytosis inh -1 and PG9 binder -2.
Screening Cc1nc(N2CCN(C(=O)c3ccco3)CC2)nc2c1C(=O)CC(C)C2 (configuration not stated) returned VLA-4 inh 10, ABCB6 inh MLPCN 107, Rev-erbA mod 2, Exocytosis inh -6 and PG9 binder -4.
Screening CCn1c(SCC(=O)Nc2ccc(C(C)=O)cc2)nc2nc3c(cc2c1=O)CCCC3 returned VLA-4 inh 20, ABCB6 inh MLPCN 93, Rev-erbA mod 17*, Exocytosis inh 3, PG9 binder 0 and Rev-erbA confirm 5.
Cc1ccc(Cl)cc1NC(=O)Cn1cc(C(F)(F)F)cc(Cl)c1=O was read as VLA-4 inh 12, ABCB6 inh MLPCN 96, Rev-erbA mod 4, Exocytosis inh 0 and PG9 binder -2.
For FC(F)(F)c1cc(-c2cccs2)nc2cc(-c3ccccc3)nn12 the results were VLA-4 inh 3, ABCB6 inh MLPCN 100, Rev-erbA mod 33*, Exocytosis inh -3, PG9 binder 6 and Rev-erbA confirm 14.
`Cc1cc(C)cc(C(=O)OCCCN(C)C2CN(Cc3cn(Cc4ccccc4F)nn3)S(=O)(=O)C2)c1` (configuration not stated) gave Rev-erbA mod -1.
CN(C)c1ccc(/C=N/NC(=O)CNC(=O)c2ccc3c(c2)OCCO3)cc1 was read as VLA-4 inh 5, ABCB6 inh MLPCN 104, Rev-erbA mod 0, Exocytosis inh -2 and PG9 binder -9.
`COc1ccc(CCn2c(-c3ccc(F)cc3)nc3c(c(=O)c4ccccc4n3C)c2=O)cc1OC` gave VLA-4 inh 15, ABCB6 inh MLPCN 100, Rev-erbA mod 41*, Exocytosis inh 6, PG9 binder 1 and Rev-erbA confirm 16.
For COc1ccc(-c2nc3ccc(C(=O)NCC(OC)OC)cc3nc2-c2ccc(OC)c(OC)c2)cc1OC the results were VLA-4 inh 13, ABCB6 inh MLPCN 101, Rev-erbA mod 1, Exocytosis inh -1 and PG9 binder -1.
For O=C(Nc1ccc(Oc2ccccc2)nc1)[C@H]1O[C@@H](n2ccc(=O)[nH]c2=O)[C@H](O)[C@@H]1O the results were ABCB6 inh MLPCN 95, Rev-erbA mod 20*, Exocytosis inh 4, PG9 binder 1 and Rev-erbA confirm -1.
`CC(C)C(=O)Nc1cccc(-c2nc3ccccc3o2)c1` gave VLA-4 inh 2, ABCB6 inh MLPCN 92, Rev-erbA mod 21*, Exocytosis inh 0, PG9 binder 0 and Rev-erbA confirm 19*.
For O=C(CN1C(=O)c2ccccc2C1=O)N1CCN(c2nnc(-c3ccccc3)c3ccccc23)CC1 the results were VLA-4 inh 29, ABCB6 inh MLPCN 93, Rev-erbA mod 29*, Exocytosis inh 1, PG9 binder 5 and Rev-erbA confirm 8.
For N#CCOc1ccccc1CNC[C@H]1O[C@@H](n2cnc(C(N)=O)n2)[C@H](O)[C@@H]1O the results were ABCB6 inh MLPCN 97, Rev-erbA mod 16*, Exocytosis inh 1, PG9 binder 1 and Rev-erbA confirm -7.
For O=C(CSc1nc2ccccc2c(=O)n1-c1ccc(F)c(Cl)c1)Nc1cccc(S(=O)(=O)N2CCOCC2)c1 the results were VLA-4 inh 8, ABCB6 inh MLPCN 100, Rev-erbA mod 38*, Exocytosis inh 12, PG9 binder -1 and Rev-erbA confirm 19*.
`NS(=O)(=O)c1ccc(CNC(=O)c2cc(-c3cccnc3)nc3ccc(Cl)cc23)cc1` gave VLA-4 inh -28, ABCB6 inh MLPCN 99, Rev-erbA mod 4, Exocytosis inh 6 and PG9 binder 1.
CC(=O)Nc1ccc(-c2ccnc(-c3ccc(NC(C)=O)cc3)n2)cc1 was read as VLA-4 inh 4, ABCB6 inh MLPCN 101, Rev-erbA mod 20*, Exocytosis inh 0, PG9 binder 8 and Rev-erbA confirm 4.
COc1cccc(NC(=O)Cc2ccccc2)c1 was read as VLA-4 inh 28, ABCB6 inh MLPCN 107, Rev-erbA mod 7, Exocytosis inh -2 and PG9 binder -2.
`COc1ccc(Sc2nc3ccccc3n3c(C(F)(F)F)nnc23)cc1` gave VLA-4 inh 0, ABCB6 inh MLPCN 97, Rev-erbA mod 56*, Exocytosis inh 3, PG9 binder -5, Rev-erbA confirm 34* and RORg counter >40.
Screening COc1ccccc1C(=O)COC(=O)Cn1[nH]c(=O)c2ccccc2c1=O returned VLA-4 inh 2, ABCB6 inh MLPCN 101, Rev-erbA mod 22*, Exocytosis inh -1, PG9 binder 0 and Rev-erbA confirm 9.
